Results: the supplement of paper PMC11732987, “Enantioselective OTUD7B fragment discovery through chemoproteomics screening and high-throughput optimisation” (Communications Chemistry, 2025)

Assays:
Experiment in all cases: log2 ratio of Biotin-Ahx-Ub-VS probe labelling (fragment/DMSO); higher = less target engagement (more negative = stronger competition), active = hit call of the paper (q ≤ 0.05, log2 ratio ≤ -1)
Details in all cases: compound concentration: 200 uM; treatment time: 3 h
OTUD6B = molecular target: T1, OTUD6B (UniProt Q8N6M0)
T1 sequence (whole entry): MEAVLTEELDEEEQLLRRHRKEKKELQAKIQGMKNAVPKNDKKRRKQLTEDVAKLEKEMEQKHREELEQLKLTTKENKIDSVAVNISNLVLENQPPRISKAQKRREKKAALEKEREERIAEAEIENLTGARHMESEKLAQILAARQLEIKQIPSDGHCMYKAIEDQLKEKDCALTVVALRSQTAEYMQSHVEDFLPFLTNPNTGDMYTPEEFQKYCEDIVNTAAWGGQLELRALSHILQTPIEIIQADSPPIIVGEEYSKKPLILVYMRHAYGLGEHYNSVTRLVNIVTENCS
In short: (§1)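 HEK293T lysate (495 µg per sample, in Tris/CHAPS/IGEPAL buffer with protease inhibitors) was treated in triplicate with fragment at 200 µM or with DMSO for 3 h. It was then treated with Biotin-Ahx-Ub-VS (0.5 µM final) for 1 h. Labelled DUBs were NeutrAvidin-enriched, digested with LysC and trypsin, and run by diaPASEF LC-MS/MS. Spectronaut label-free quantities were global-median-normalised. Values are average log2 ratios fragment/DMSO by unpaired t-test, using proteins with ≥2 unique peptides.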

OTUD7B = molecular target: T2, OTUD7B (UniProt Q6GQQ9)
T2 sequence (whole entry): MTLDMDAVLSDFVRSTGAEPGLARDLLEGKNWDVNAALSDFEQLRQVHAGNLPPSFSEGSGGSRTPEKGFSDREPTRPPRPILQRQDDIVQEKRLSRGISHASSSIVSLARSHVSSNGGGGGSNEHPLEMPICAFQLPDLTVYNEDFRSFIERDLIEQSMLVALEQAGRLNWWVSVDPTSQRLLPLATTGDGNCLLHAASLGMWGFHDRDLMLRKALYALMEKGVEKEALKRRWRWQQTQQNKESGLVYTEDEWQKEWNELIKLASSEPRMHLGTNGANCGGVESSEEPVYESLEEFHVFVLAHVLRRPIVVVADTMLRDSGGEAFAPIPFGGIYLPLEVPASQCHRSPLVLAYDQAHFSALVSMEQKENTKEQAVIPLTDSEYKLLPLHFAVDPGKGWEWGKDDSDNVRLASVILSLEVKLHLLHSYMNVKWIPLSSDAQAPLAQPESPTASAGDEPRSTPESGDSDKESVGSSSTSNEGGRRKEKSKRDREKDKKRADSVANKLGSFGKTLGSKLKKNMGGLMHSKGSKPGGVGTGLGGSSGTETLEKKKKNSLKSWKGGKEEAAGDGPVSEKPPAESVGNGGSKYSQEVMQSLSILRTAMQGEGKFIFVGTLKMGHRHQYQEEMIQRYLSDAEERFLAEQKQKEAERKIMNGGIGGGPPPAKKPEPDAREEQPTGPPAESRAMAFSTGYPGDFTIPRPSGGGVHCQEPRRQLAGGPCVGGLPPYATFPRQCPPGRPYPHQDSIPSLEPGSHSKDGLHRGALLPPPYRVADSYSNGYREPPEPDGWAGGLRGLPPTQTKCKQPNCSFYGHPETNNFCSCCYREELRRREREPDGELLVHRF
In short: as §1

PRPF8 = PRPF8 (UniProt Q6P2Q9)
In short: as §1

PSMD7 = molecular target: T3, PSMD7 (UniProt P51665)
T3 sequence (whole entry): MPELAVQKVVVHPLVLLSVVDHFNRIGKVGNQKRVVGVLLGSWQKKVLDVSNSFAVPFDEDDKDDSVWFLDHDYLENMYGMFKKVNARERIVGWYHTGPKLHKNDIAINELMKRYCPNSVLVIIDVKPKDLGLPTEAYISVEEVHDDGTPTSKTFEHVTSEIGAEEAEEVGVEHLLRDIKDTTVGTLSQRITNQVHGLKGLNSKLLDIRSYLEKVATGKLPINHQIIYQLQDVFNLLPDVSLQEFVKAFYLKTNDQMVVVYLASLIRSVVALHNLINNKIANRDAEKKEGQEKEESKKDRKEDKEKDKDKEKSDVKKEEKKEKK
In short: as §1

UCHL1 = UCHL1 (UniProt P09936)
In short: as §1

UCHL3 = molecular target: T4, UCHL3 (UniProt P15374)
T4 sequence (whole entry): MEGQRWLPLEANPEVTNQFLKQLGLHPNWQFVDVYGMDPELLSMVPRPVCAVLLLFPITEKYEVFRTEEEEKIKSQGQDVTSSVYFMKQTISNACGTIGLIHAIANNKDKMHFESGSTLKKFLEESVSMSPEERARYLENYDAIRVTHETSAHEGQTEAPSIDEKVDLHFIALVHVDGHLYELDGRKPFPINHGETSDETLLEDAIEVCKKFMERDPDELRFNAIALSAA
In short: as §1

UCHL5 = molecular target: T5, UCHL5 (UniProt Q9Y5K5)
T5 sequence (whole entry): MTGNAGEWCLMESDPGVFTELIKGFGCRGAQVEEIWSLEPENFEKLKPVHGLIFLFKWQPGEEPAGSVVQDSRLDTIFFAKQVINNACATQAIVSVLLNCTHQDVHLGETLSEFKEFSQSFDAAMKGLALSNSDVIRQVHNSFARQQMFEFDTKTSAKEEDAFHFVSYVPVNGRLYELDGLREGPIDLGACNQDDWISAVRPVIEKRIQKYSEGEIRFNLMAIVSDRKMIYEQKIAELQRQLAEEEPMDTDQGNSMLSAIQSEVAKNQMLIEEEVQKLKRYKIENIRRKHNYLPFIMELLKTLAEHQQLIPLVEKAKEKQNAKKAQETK
In short: as §1

USP10 = USP10 (UniProt Q14694)
In short: as §1

USP15 = molecular target: T6, USP15 (UniProt Q9Y4E8)
T6 sequence (whole entry): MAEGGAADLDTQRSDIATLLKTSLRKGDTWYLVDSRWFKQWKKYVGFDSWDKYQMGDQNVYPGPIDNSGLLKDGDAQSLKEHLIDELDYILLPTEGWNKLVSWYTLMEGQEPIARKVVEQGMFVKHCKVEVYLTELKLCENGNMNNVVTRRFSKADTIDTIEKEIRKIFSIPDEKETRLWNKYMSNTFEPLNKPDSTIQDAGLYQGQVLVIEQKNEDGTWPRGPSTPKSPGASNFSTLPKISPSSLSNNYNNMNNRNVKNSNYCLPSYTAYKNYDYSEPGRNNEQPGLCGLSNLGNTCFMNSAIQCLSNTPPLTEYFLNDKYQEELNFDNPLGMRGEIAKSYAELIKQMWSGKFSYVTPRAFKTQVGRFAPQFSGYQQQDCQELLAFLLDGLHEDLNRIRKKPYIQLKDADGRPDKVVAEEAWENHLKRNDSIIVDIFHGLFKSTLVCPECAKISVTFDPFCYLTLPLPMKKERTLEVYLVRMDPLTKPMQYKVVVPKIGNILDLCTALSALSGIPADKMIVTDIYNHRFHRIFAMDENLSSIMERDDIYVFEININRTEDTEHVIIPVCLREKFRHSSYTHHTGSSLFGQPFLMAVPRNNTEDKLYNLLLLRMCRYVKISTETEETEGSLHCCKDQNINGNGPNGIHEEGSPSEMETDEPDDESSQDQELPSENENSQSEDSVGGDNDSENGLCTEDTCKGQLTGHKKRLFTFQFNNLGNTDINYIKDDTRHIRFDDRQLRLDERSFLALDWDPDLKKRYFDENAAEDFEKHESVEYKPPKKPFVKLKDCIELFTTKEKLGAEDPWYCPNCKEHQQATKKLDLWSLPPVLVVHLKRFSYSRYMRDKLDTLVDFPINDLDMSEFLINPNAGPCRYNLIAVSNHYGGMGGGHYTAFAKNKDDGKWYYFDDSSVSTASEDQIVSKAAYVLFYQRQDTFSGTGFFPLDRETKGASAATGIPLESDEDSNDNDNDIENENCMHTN
In short: as §1

USP16 = USP16 (UniProt Q9Y5T5)
In short: as §1

Measured: log2 ratio of Biotin-Ahx-Ub-VS probe labelling

Sequence of USP16 (Q9Y5T5 whole entry, looked up): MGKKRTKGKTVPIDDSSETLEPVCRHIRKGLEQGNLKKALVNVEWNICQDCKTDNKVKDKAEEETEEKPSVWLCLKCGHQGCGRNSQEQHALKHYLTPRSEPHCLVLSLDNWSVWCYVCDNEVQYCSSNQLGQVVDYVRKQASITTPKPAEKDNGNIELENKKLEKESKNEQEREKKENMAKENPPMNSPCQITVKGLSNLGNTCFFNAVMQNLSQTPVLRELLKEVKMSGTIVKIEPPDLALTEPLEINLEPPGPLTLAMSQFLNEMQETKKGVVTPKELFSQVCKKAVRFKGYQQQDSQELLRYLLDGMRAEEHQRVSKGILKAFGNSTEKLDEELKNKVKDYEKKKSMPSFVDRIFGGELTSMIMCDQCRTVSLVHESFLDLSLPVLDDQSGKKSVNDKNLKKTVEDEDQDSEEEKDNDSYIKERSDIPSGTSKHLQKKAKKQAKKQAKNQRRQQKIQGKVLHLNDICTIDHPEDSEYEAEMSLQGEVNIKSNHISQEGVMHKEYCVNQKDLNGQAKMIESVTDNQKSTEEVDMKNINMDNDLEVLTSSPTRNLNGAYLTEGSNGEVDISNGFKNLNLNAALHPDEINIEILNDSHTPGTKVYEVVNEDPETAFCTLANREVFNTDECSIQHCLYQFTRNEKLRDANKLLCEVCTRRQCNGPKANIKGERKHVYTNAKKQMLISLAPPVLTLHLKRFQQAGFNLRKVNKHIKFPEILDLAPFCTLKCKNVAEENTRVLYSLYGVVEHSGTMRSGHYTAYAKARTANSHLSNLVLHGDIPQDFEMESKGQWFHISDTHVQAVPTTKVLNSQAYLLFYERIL
Sequence of UCHL1 (P09936 whole entry, looked up): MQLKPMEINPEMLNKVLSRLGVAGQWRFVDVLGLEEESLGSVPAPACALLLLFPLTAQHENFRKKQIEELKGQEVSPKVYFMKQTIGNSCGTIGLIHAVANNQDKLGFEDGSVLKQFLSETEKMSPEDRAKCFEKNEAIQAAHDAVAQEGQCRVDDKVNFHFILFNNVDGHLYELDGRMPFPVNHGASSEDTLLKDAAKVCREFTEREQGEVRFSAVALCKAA
Sequence of USP10 (Q14694 whole entry): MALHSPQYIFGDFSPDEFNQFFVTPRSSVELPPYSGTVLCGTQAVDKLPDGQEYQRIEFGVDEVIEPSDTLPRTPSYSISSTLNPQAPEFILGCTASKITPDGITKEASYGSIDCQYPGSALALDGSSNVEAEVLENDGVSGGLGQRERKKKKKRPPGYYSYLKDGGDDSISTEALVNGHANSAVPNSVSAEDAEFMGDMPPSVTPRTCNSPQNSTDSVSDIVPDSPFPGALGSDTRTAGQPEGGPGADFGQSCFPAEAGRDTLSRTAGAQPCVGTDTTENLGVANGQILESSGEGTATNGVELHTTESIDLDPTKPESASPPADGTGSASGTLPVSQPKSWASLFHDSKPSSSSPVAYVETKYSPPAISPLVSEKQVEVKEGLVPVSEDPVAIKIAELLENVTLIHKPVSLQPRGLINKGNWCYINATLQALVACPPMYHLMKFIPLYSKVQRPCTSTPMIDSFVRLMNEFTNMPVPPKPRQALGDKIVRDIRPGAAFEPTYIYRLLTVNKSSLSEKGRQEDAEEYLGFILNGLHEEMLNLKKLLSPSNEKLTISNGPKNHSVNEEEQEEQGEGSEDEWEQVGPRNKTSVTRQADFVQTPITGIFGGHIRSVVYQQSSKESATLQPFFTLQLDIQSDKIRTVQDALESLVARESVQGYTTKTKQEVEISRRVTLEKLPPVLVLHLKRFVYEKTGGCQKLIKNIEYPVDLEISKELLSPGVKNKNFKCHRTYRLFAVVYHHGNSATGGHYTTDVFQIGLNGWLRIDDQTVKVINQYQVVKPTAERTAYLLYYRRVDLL

CN(Cc1nc2ccccc2[nH]1)C(=O)CCl.Cl
inactive: OTUD6B -0.0126 | OTUD7B -0.039 | PRPF8 0.00724 | PSMD7 -0.142 | UCHL1 0.185 | UCHL3 0.504 | UCHL5 -0.121 | USP10 -0.14 | USP15 -0.17 | USP16 -0.572
